# High-throughput results as filed in PubChem BioAssay.
# CBFb RUNX1 block: CBF-beta/RUNX1 interaction disruption | AlphaScreen CBFb-His/RUNX1-biotin binding, biochemical | 230,000 tested, under 10 active | Potency, µM (doses to about 59.8 µM), usual class: inhibitors
# Target sequence (Q01196 whole entry, looked up): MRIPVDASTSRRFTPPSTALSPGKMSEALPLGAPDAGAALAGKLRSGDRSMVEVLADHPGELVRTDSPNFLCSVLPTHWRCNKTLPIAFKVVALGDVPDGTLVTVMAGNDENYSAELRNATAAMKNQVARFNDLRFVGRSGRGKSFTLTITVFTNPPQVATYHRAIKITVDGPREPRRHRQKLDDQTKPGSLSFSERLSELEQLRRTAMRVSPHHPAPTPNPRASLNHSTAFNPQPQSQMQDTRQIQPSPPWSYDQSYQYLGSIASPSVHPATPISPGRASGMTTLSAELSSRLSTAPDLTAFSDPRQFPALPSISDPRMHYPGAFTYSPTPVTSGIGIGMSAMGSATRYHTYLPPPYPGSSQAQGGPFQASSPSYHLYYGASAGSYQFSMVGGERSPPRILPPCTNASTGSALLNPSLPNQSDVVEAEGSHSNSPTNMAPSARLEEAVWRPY
# Target sequence (Q13951 whole entry, looked up): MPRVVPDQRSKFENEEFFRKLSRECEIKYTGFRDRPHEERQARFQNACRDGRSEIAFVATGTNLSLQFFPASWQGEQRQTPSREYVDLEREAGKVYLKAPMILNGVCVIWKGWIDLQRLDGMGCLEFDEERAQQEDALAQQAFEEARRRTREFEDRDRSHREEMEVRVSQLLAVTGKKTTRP
#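 Room-temperature protein-protein interaction test with 30 nM each of His-tagged CBF-beta and biotinylated RUNX1, 15 min with compound, then 90 min with nickel plus streptavidin beads. Signal read in AlphaScreen mode.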
# KDM4E inh: JMJD2E (human) inhibition. B2RXH2. JMJD2E catalytic domain, FDH-coupled NADH fluorescence (FDH is formaldehyde dehydrogenase). Potency, µM (highest dose often 57.1 µM), usual class: inhibitors. 1.6% of 230,000 active; active = well fitted inhibition curve with a large enough effect, not every such curve was filed as active; inconclusive = small, poorly fitted or top-dose-only effect, or another doubt; inactive = no such curve, though single readings can be large or run the other way; note: nearly all actives have a fitted effect of over 50% in size
# HTT aggregate: reduces HttQ103-GFP aggregates in PC12 cells; PC12 HttQ103-GFP aggregates, Acumen cytometry, 40 h; Potency, µM (top dose mostly 46.1 µM), actives largely listed as inhibitors; 1.1% of 220,000 active; AID 1688; note: nearly all actives have a fitted effect of over 60% in size
#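 PC12 cells with ecdysone-inducible HTT exon1 Q103-GFP, induced by 100 nM tebufenozide, given compounds in a concentration series. GFP aggregates (1–25 um, 6 SD above background) counted in lysates by laser-scanning cytometry, 488 nm excitation.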
# ALDH1A1 inh: inhibitors of human aldehyde dehydrogenase 1A1; 7.3% of 220,000 active; Potency, µM (titrated, usually from 75.3 µM), usual class: inhibitors; Purified ALDH1A1, NADH fluorescence, propionaldehyde substrate; active = well fitted inhibition curve with a large enough effect, not every such curve was filed as active; inconclusive = small, poorly fitted or top-dose-only effect, or another doubt; inactive = no such curve, though single readings can be large or run the other way
# HPGD block: HPGD (human) dehydrogenase inhibition; purified HPGD, NADH fluorescence kinetic, PGE2 substrate; 4.3% of 150,000 active; Potency, µM, actives largely listed as inhibitors; AID 894; active = well fitted inhibition curve with a large enough effect, not every such curve was filed as active; inconclusive = small, poorly fitted or top-dose-only effect, or another doubt; inactive = no such curve, though single readings can be large or run the other way
#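 20 nM HPGD preincubated 15 min at room temperature with compound in 50 mM Tris-HCl pH 8, 0.01% Tween 20. Started with 1 mM NAD+ and 30 uM prostaglandin E2; NADH fluorescence (360/450 nm) read 5 times over 30-s intervals, last minus first.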
# HTT ATP protect: Huntington cell model cytoprotection by ATP luminescence; 0.14% of 230,000 active; Potency, µM (titrated, usually from 56.4 µM), actives largely listed as activators; PC12 HTT-Q103 induced, cytoprotection, ATP luminescence, 40 h; note: nearly all actives have a fitted effect of over 45% in size
#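 Compounds were screened for protection of PC12 cells against cell death after tebufenozide induction (100 nM final) of mutant Huntingtin exon 1 (Q103) fused to GFP.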
# Numbers stand for hits; – = inactive; ? = inconclusive; · = not tested or not shown; ! = not confirmed by another sample; [ ] = dose if it differs, or a comment. Compounds with a hit are over-represented: about 9.8% of the library has one in this group of screens. Unless noted, calls come from the whole dose curve; as a rule, active = well fitted curve in the direction sought with a large enough effect; inconclusive = small, poorly fitted or top-dose-only effect, or another doubt; inactive = no such curve, though single readings can be large; an effect the other way counts as inactive or inconclusive.
SMILES,CBFb RUNX1 block,KDM4E inh,HTT aggregate,ALDH1A1 inh,HPGD block,HTT ATP protect
Cc1c2oc3c(C)ccc(C(=O)N[C@@H]4C(=O)N[C@H](C(C)C)C(=O)N5CCC[C@H]5C(=O)N(C)CC(=O)N(C)[C@@H](C(C)C)C(=O)O[C@@H]4C)c3nc-2c(C(=O)N[C@@H]2C(=O)N[C@H](C(C)C)C(=O)N3CCC[C@H]3C(=O)N(C)CC(=O)N(C)[C@@H](C(C)C)C(=O)O[C@@H]2C)c(N)c1=O,–,·,0.032µM,?,–,–
COc1cccc2cc(C(=O)NCc3ccco3)c(=Nc3ccc(C(=O)O)cc3)oc12,–,?,–[1.84 µM],16µM,?,–
CC(C)C1Cc2c(sc3[nH]c(=S)n(Cc4ccccc4)c(=O)c23)CO1 (stereo not given),–,–,?,–,?,–
O=C(Nc1ccc(F)cc1)NC1CCN(Cc2nnnn2Cc2ccco2)CC1,–,–,–,18µM,–,–[10 µM]
COc1cnc(SCc2c(Cl)cccc2Cl)nc1Cl,–,–,–,?,–,–
Cc1cc([N+](=O)[O-])ccc1-c1ccc(C2Nc3ccccc3C(=O)N2O)o1 (stereo not given),–,28.2µM,?,?,?,–
C1CCC[C@H]2CCCN3CC[C@H](CCCCCC[C@@H]4CCCN5CC[C@H](CC1)OC45)OC23,–,·,·,–,·,–
COC(=O)c1ccccc1NC(=O)COC(C)=O,–,–,–,5.6µM,–,–
CC(c1ccccc1)N1C(=O)C2C3C=CC(C4CC34)C2C1=O (stereo not given),–,–,–[9.22 µM],–,·,–[10 µM]
S=C(Nc1ccc(Nc2ccccc2)cc1)Nc1ccccn1,–,–,–[9.22 µM],16µM,·,–
O=C(CNC(=O)C(c1ccccc1)c1ccccc1)N/N=C/c1ccc(O)c([N+](=O)[O-])c1,–,–,–,12.6µM,–,–[10 µM]
CCCCCCCCCCCCCCCC[n+]1cccc2ccccc21,–,?,7.94µM,–,–,–[10 µM]
Cc1cc(-c2cc(C)c(O)c(C(C)(C)C)c2)cc(C(C)(C)C)c1O,·,·,·,–[13.5 µM],–,–[10 µM]
O=c1cc(O)nc(SCc2ccc(Cl)cc2)[nH]1,–,–,–,–,–,–
CCOc1ccccc1NC(=O)C(OC(=O)c1ccc(CC)cc1)c1ccccc1 (stereo not given),?,–,–,?,–,–[10 µM]
COc1ccc(OCCC(=O)N2CCCCC2)cc1,–,–,–,–,16µM,–
Oc1csc(Cc2nc(-c3ccc(Br)cc3)cs2)n1,–,–,–,28.2µM,·,–
Cc1cnc(CNc2ccnc(-c3ccc(C(=O)N(C)C)cc3)n2)cn1,·,–,·,–,5.6µM,–
O=C1C2C3CCC(C3)C2C(=O)N1Cc1ccco1 (stereo not given),–,–,–,12µM,–,–[0.074 µM]
CCn1c(NCc2ccco2)nc2c1c(=O)n(C)c(=O)n2C,–,–,–,–,–,–[10 µM]
COc1cc(CNC(C)c2ccccc2)cc(Cl)c1OCC(=O)Nc1ccccc1 (stereo not given),?,?,–,?,·,–
Cc1ccccc1Nc1nnc(SCc2cc([N+](=O)[O-])cc3c2OCOC3)s1,–,?,17.8µM,?,14.1µM,–
CC(=O)c1c(C(C)=O)c(C)n(-c2ccc(O)cc2)c1C,–,–,–,–,–,–
CNc1nc(-c2cccnc2)nc2ccccc12,·,·,·,–,·,–
O=c1c2ccccc2nc2n1C(CSCc1ccc(Cl)cc1Cl)CS2 (stereo not given),–,–,8.91µM,–,–,–
SMILES,CBFb RUNX1 block,KDM4E inh,HTT aggregate,ALDH1A1 inh,HPGD block,HTT ATP protect
COc1cc(/C=C(\C#N)C(=O)NCC2CCCO2)ccc1OCC(=O)O (stereo not given),–,?,–,?,·,–
CCC(=O)N(C1=C(NC(C)C)C(=O)c2ccccc2C1=O)C(C)C,–,?,–[9.22 µM],?,·,–[10 µM]
Cc1cccc(N/N=C/c2ccc(O)c(O)c2O)c1,–,3.16µM,–[9.22 µM],·,·,–[10 µM]
CCN(CC)c1ccc(NC2=C(Cl)C(=O)c3ccccc3C2=O)cc1,–,7.08µM,?,10µM,7.94µM,·
O=C(O)C[C@H]1OCC=C2C[N@@+]3([O-])CC[C@]45c6ccccc6N[C@@H]4[C@@H]1[C@H]2C[C@H]53,·,·,·,–[13.5 µM],–,–[10 µM]
CC(=O)Nc1ccc(N(C(=O)CNC(=O)c2ccco2)C(C(=O)NCc2ccco2)c2ccccc2F)cc1 (stereo not given),–,–,–[9.22 µM],7.94µM,·,–[10 µM]
O=C(c1cc(-c2ccccc2)on1)N1CCCC1,–,–,–,–,?,–[0.074 µM]
Cc1ccc(S(=O)(=O)N(C)Cc2ccc(-c3nnc4n3CCC4)cc2)cc1,–,–,–,–,4.5µM,–[10 µM]
Clc1ccc(-c2nnc3n2CCCCC3)cc1,–,–,?,–,16µM,?
Cc1cnc(CN(C)Cc2c(C(=O)N3CCc4ccccc4C3)nc3ccc(Cl)cn23)[nH]1,–,–,–[9.22 µM],18µM,·,–[10 µM]
Cc1ccc2nc(NC(=O)COC(=O)CSc3nc(C)cc(C)n3)sc2c1,–,–,–,13µM,?,–
CC(C)(C)c1ccc(C(CC(=O)O)NC(=O)Cc2ccc(F)cc2)cc1 (stereo not given),–,–,–,–,·,–
Cc1nnc(Nc2ccc(Cl)c(C(F)(F)F)c2)[nH]c1=O,–,–,–,–,·,–
Cc1ccc(C(=O)NCC(=O)OC(C)C(=O)Nc2ccc(N(C)C)cc2)s1 (stereo not given),–,–,–,?,·,–
CN(C(=O)COC(=O)c1ccc2ccccc2n1)C1CCS(=O)(=O)C1 (stereo not given),–,?,–,–,·,–[10 µM]
Cc1nn(Cc2ccccc2)c(Cl)c1C(=O)NCCc1ccccc1,–,–,–,–,–,–[1.9 µM]
CCOC(=O)C1CCN(C(=O)COc2ccc(N(C)S(=O)(=O)c3ccc(C)cc3)cc2)CC1,–,–,–,17.8µM,·,–
N#C/C(=C\c1ccncc1)c1nc2c(s1)CCCC2,–,?,–,?,·,–
CC1=Nn2c(nc3sc4c(c3c2=O)CCCC4)SC1,?,–,–,–,?,–[10 µM]
O=C(c1ccccc1)[C@@H]1[C@@H]2C(=O)N(c3ccc(F)cc3)C(=O)[C@@H]2C2CCCN21 (stereo not given in full),–,–,–[9.22 µM],·,·,–[10 µM]
CCN(C(=O)COC(=O)c1cc(-c2ccccc2)nc2c1c(C)nn2-c1ccc(C)cc1)C1CCS(=O)(=O)C1 (stereo not given),–,–,–,–,–,–[10 µM]
Cc1cc(C=O)c(C)n1-c1ccc(Oc2ccc([N+](=O)[O-])cn2)cc1,–,–,22µM,10µM,–,·
Nc1ncnc2nc(N3CCN(CCO)CC3)[nH]c12,·,·,·,–[13.5 µM],–,–[10 µM]
Cc1ccc(S(=O)(=O)NCCC(=O)NCc2ccc3c(c2)OCO3)cc1C,–,–,–,7.9µM,–,–
CN1CCN(c2ncnc3ccc(-c4cccc(C#N)c4)cc23)CC1,·,·,·,10µM,·,–
SMILES,CBFb RUNX1 block,KDM4E inh,HTT aggregate,ALDH1A1 inh,HPGD block,HTT ATP protect
Cc1cccc(OCC(=O)Nc2cccc(C(=O)NCC(C)C)c2)c1,–,–,–,–,–,–[10 µM]
CCN(CC)S(=O)(=O)c1csc(C(=O)NCc2ccccc2)c1,–,–,–,–,–,–
CC(C)C1S/C(=N/N=C/c2ccco2)NC1=O (stereo not given),–,–,–,·,12.6µM,–
N[C@H](C(=O)N[C@@H]1C(=O)N2C(C(=O)O)=C(Cl)CS[C@@H]12)c1ccccc1,–,14µM!,·,11µM!,–,?
CS(=O)(=O)N1CCN(c2ccc(NC(=S)NC(=O)c3ccccc3[N+](=O)[O-])cc2)CC1,–,–,–,?,·,–
O=[N+]([O-])c1ccc(OCC(O)CNCCNc2nccc(C(F)(F)F)n2)cc1 (stereo not given),–,–,–[9.22 µM],·,·,–[10 µM]
